Screening results from PubChem.
Rows were chosen to be rich in hits. Some 4% of all compounds tested hit in one or more screens of this group.
NALP1 yeast inh = NALP1 inhibition; actives 0.61% (n = 280,000); S. cerevisiae NALP1/ASC/caspase-1 growth, X-gal OD620, 72 h; inhibition, % at 10 µM; in the data active = inhibition mostly above about 24%, no sharp cut-off; inactive = mostly below about 32%
tim10-1 inh = growth inhibitors of tim10-1 mutant yeast; inhibition, % at 20 µM; S. cerevisiae tim10-1 ts strain growth, BacTiter-Glo, 24 h; actives 2.2% (n = 330,000);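 active = inhibition of at least 40%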;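 also: mutant grown at 25 °C; 0% = DMSO wells with yeast and 100% = wells holding no yeast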
NLRP3 yeast inh = inhibitors of NALP3 inflammasome in yeast | Yeast reconstituted NLRP3/ASC/caspase-1, beta-gal luminescence, 24 h | inhibition, % at 10 µM | actives 0.39% (n = 330,000) | AID 2825;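 active = inhibition of 50% or more; inactive = inhibition below 50%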;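 also: plate controls were induced DMSO wells for no effect and uninduced yeast grown without galactose for full effect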
tim23-1 inh = tim23-1 yeast growth inhibition. actives 1.3% (n = 330,000). S. cerevisiae tim23-1 growth, BacTiter-Glo luminescence, 24 h. AID 463212. inhibition, % at 20 µM;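 active = growth inhibition of the mutant yeast at or above 50%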;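 also: temperature-sensitive mutant grown at 25 °C; plate controls were DMSO-treated mutant yeast for no effect and medium wells lacking yeast for full effect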
TIM10 inh = growth inhibitors of TIM10 yeast strain; S. cerevisiae TIM10 strain growth, BacTiter-Glo luminescence, 24 h; inhibition, % at 10 µM; actives 1.4% (n = 330,000); AID 463195;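 active = inhibition of 40% or more at the single tested concentration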;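 also: wild-type TIM10 isogenic control strain grown at permissive 25 °C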
tim10-1 confirm = tim10-1 yeast growth inhibition, confirmed. shares compounds with tim10-1 inh. S. cerevisiae tim10-1 ts strain growth, BacTiter-Glo, 24 h. inhibition, % at 20 µM. actives 56% (n = 7,400);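 active = inhibition of yeast growth at or above a set limit in either of two repeat tests at 20 µM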;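 also: tim10-1 mutant grown at permissive 25 °C to find synthetic lethal compounds; 0% = DMSO yeast wells and 100% = medium wells without yeast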
tim10 confirm = TIM10 yeast growth inhibition, confirmed. shares compounds with TIM10 inh. S. cerevisiae tim10 strain growth, BacTiter-Glo luminescence, 24 h. inhibition, % at 10 µM. actives 63% (n = 4,600);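 active = inhibition of yeast growth at or above a set limit in either of two replicates at 10 µM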;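 also: this counterscreen used the strain with wild-type TIM10; 0% = yeast with DMSO and 100% = medium wells lacking yeast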
The depositor's hits bear a star; x = no result given.

SMILES	NALP1 yeast inh	tim10-1 inh	NLRP3 yeast inh	tim23-1 inh	TIM10 inh	tim10-1 confirm	tim10 confirm
O=[N+]([O-])c1ccc(S(=O)(=O)c2cccc(C(F)(F)F)c2)nc1	x	74.5*	-12.2	46.0	75.5*	73.7*	65.7*
Cc1ccc(C(CC(=O)N2CCCC2)c2ccccc2)c(O)c1C (stereo not given)	0.6	41.3*	21.1	31.7	71.8*	13.9	32.9*
CC(C)(C)NC(=O)CSc1nc2cc(S(=O)(=O)N3CCCCC3)ccc2o1	x	15.9	5.3	24.5	18.4	x	x
CCN(c1ccccc1)S(=O)(=O)c1cccc(C(=O)NCC(c2cccs2)N2CCOCC2)c1 (stereo not given)	x	14.2	7.3	11.5	18.0	x	x
O=C(Cc1ccccc1)NC1c2ccccc2-c2ccccc21	18.0	17.5	4.2	-11.6	21.4	x	x
O=c1c2cc(N3CCOCC3)ccc2[nH]c(=S)n1Cc1ccc(Cl)cc1	-10.9	35.2	14.7	30.4	10.4	x	x
O=C(N/N=C/c1ccccn1)c1ccc(NC(=O)c2ccccc2Cl)cc1	-3.6	-83.6	5.7	-29.3	-5.9	x	x
CCOC(=O)C1(CCOc2ccccc2)CCN(Cc2nccn2CC)CC1	-0.7	27.8	9.5	12.5	17.5	x	x
Cc1cccc(N=Nc2c(N)n[nH]c2-c2ccc(Cl)cc2)c1	14.3	51.6*	20.9	7.8	56.0*	26.2	12.8
Cc1cc(C(=O)Nc2ccc3[nH]ccc3c2)no1	17.8	-16.1	24.1	-9.2	-1.2	x	x
CCc1ccccc1OCC(=O)NCC1COc2ccccc2O1 (stereo not given)	x	-5.6	19.6	18.6	19.6	x	x
CCOC(=O)C(C(=O)OCC)N(C#N)c1nc(N(C)C)nc(N(C)C)n1	-3.9	19.4	3.3	26.6	20.9	x	x
Cc1ccc(OC(F)F)c(NC(=O)Nc2cccc(C(F)(F)F)c2)c1	-0.6	46.8*	-1.9	38.0	50.9*	44.8*	57.7*
Cc1c(N2C(=O)/C(=C\C3CC=CCC3)SC2=S)c(=O)n(-c2ccccc2)n1C (stereo not given)	12.5	45.5*	14.6	47.8	42.1*	39.4*	33.3*
COc1ccc(O)c(/C=N/Nc2nc(C)cc(-c3ccccc3)n2)c1	x	43.3*	24.1	44.9	41.9*	39.9*	46.8*
CCN(c1ccccc1)S(=O)(=O)c1ccc(C(=O)N(CCCN(C)C)c2nc3cc4c(cc3s2)OCO4)cc1	15.3	63.8*	26.4	44.0	52.5*	59.9*	46.1*
O=C(C1CC1)N1CCc2cc(S(=O)(=O)NCCC3=CCCCC3)ccc21	6.6	50.5*	22.6	31.0	41.1*	33.7*	-0.4
Cc1ccc(C)c(C(=O)OCC(=O)N(C)c2ccccc2)c1	18.2	55.7*	21.7	44.3	34.7	43.5*	x
CC(C)c1ccc(/C=C(\c2nc3ccccc3[nH]2)S(=O)(=O)c2ccccc2)cc1	25.7	53.5*	15.8	45.0	45.5*	47.3*	37.4*
COc1ccc(Br)cc1C(=O)Nc1cccc(NC(=O)c2ccco2)c1	5.0	42.2*	4.7	49.1	13.7	30.8*	x
Cc1cccc(OCC(=O)Nc2ccc(S(=O)(=O)N3CCCC3)cc2)c1	10.6	43.5*	2.2	25.5	44.8*	36.7*	46.9*
O=C(/C=C/c1ccccc1)Nc1ncn[nH]1	5.4	48.6*	21.3	41.0	52.9*	56.2*	48.3*
COc1cc(/C=C2\SC(=S)N(Nc3ncc(C(F)(F)F)cc3Cl)C2=O)ccc1O	-2.6	47.5*	7.4	39.5	50.6*	28.4	41.5*
CCc1ccc(NC(=S)N2CCCCCCC2)cc1	2.8	42.3*	11.1	28.8	40.6*	30.6	17.3
Cc1cccc(N2CCN(C(=O)c3ccc(N4CCCC4=O)cc3)CC2)c1C	-3.5	44.7*	3.3	4.6	41.9*	30.8*	15.9
SMILES	NALP1 yeast inh	tim10-1 inh	NLRP3 yeast inh	tim23-1 inh	TIM10 inh	tim10-1 confirm	tim10 confirm
C=C(C)CN1C(=O)C2(OCCO2)c2cc(Br)ccc21	x	3.7	21.5	14.2	0.5	x	x
CCn1c(SCC(=O)O)nnc1-c1cccnc1	-13.4	7.5	18.7	3.3	2.0	x	x
COc1cc(/C=N/N(C)c2ccccc2)cc(Cl)c1O	0.7	47.7*	0.7	38.2	40.4*	16.0	20.1
O=C(NC12CC3CC(CC(C3)C1)C2)c1ccccc1O	13.8	50.4*	-4.6	31.6	49.0*	50.8*	48.0*
CCCCCc1nnc(NC(=O)CN2C(=O)C3CCCCC3C2=O)s1 (stereo not given)	-1.0	7.2	0.1	13.4	9.4	x	x
O=S(=O)(c1ccc(F)cc1)c1snnc1-c1ccccc1	6.5	x	x	x	x	x	x
Cc1ccc(NC(=O)COC(=O)CCc2ccccc2)cc1S(=O)(=O)N1CCOCC1	x	-2.7	2.6	14.1	4.5	x	x
Cc1ccc(NC(=S)NCc2ccccc2)c(C)c1	3.3	10.8	23.3	14.3	4.1	x	x
Cc1ccc2cccc(NC(=S)NC(=O)c3ccccc3)c2n1	-8.3	43.1*	11.1	16.7	42.3*	30.8*	42.8*
COc1cc(C2=NOC(C(=O)N3CCN(c4ccc(F)cc4)CC3)C2)cc(OC)c1OC (stereo not given)	-19.4	40.6*	12.2	41.1	45.6*	39.6*	40.2*
CCN1CCCC1CNC(=O)c1cc([N+](=O)[O-])c(N(C)C)cc1OC (stereo not given)	14.6	-3.6	11.8	-8.2	-9.8	x	x
CCN(CC(=O)Nc1ccccc1OC)C(=O)CC1CCCC1	x	2.9	16.6	12.0	-1.4	x	x
CCOC(=O)N1CCC2(CC1)C(C(=O)C13CC4CC(CC(C4)C1)C3)C2(C#N)C#N (stereo not given)	5.4	54.5*	-1.2	43.2	63.4*	54.0*	44.6*
N/C(=N\OC(=O)c1ccc(Br)cc1)c1ccccc1	3.5	55.1*	14.5	40.2	50.2*	52.0*	67.3*
C/C(=N\NC(=O)c1c(-c2ccccc2Cl)noc1C)c1cccc(NC(=O)C(C)C)c1	21.0	7.8	0.8	1.8	-5.2	x	x
CCOc1ccc(-c2c(C(=O)N/N=C/c3ccc(Cl)cc3)nnn2-c2nonc2N)cc1	5.9	5.1	15.9	2.3	-8.6	x	x
O=C(NC(=S)NCCN1CCOCC1)c1ccc(Cl)cc1Cl	23.5	9.8	17.5	-9.1	0.0	x	x
Cc1noc(C)c1C(=O)Nc1nc(C23CC4CC(CC(C4)C2)C3)cs1	21.7	52.4*	32.8	43.8	48.2*	37.8*	39.0*
CCCCn1c(CCC)nc([N+](=O)[O-])c1Sc1ccc(Cl)cn1	3.4	43.9*	1.3	47.0	49.0*	40.0*	42.1*
CC1CN(c2nc3c(c(=O)n(Cc4ccc(Cl)c(Cl)c4)c(=O)n3C)n2C)CC(C)O1 (stereo not given)	10.8	48.8*	6.6	38.6	45.2*	43.5*	33.4*
COCCN(C(=O)CCC(=O)Nc1cc(C)on1)C(C(=O)NC1CCCC1)c1ccccc1C (stereo not given)	6.5	-5.8	-1.1	12.6	10.3	x	x
Cc1ccc(C)c(NS(=O)(=O)c2ccc(-c3cnc(C4CC4)o3)cc2)c1	-0.9	35.9	12.0	42.4	0.2	x	x
